Test results reported in PubChem BioAssay (Tox21).
Values without a mark were called inactive. Results filed as inconclusive are left out. A call without a number means that no potency is given here. Calls of active or inactive are those of the source. Unless noted, the call rests on the fitted dose curve; in most records, active means well fitted curve in the direction sought with a large enough effect in the repeat runs; inconclusive means weak or mixed curves; inactive means no such curve, though single readings can be large; an effect the other way counts as inactive or inconclusive.

Tests used:
[1] = qHTS assay to identify small molecule antagonists of the estrogen related receptor (ERR) signaling pathway from Tox21 library - cell viability counter screen (AID 1224834); further: nearly all actives have a fitted effect of over 30% in size; further: potency means the concentration at half of the fitted maximal effect
In short: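 CellTiter-Fluor fluorescence measured; ERR cells; 17.5 h compound incubation at 37 C; 30 min reagent step.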

[2] = target: Luciferin 4-monooxygenase (Photinus pyralis) (UniProt P08659); assay: qHTS assay to identify small molecule inhibitors of firefly luciferase (AID 1224835); further: nearly all actives have a fitted effect of over 25% in size
Sequence of Luciferin 4-monooxygenase (Photinus pyralis) (P08659 whole entry, looked up): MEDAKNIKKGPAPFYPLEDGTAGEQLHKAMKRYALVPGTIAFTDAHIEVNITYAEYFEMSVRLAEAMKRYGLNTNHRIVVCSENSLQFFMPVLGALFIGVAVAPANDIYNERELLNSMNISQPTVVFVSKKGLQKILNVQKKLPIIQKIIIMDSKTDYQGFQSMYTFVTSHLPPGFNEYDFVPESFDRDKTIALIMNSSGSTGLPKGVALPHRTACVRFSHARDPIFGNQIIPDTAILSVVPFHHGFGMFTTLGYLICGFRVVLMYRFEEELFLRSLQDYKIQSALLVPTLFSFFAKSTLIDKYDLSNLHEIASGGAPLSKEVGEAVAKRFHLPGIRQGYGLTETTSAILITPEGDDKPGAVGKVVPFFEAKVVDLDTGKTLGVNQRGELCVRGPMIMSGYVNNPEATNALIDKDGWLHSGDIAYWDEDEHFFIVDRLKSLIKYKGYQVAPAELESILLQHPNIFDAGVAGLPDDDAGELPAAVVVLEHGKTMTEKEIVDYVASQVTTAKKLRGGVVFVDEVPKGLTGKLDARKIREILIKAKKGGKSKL
In short: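 Biochemical qHTS: compounds run as interplate titrations against purified firefly enzyme, with D-luciferin and ATP each at its KM concentration. Light output recorded by CCD imaging.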

[3] = qHTS assay to identify small molecule antagonists of the constitutive androstane receptor (CAR) signaling pathway - cell viability counter screen (AID 1224837); further: nearly all actives have a fitted effect of over 45% in size
In short: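 Using CellTiter-Fluor, viability is scored in HepG2 cells stably carrying hCAR and a 2.2kb CYP2B6 reporter after 23 hr compound exposure across 15 concentrations, with CITCO present at 50 nM.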

[4] = target: Nuclear receptor subfamily 1 group I member 3 (Homo sapiens) (UniProt Q14994); assay: qHTS assay to identify small molecule antagonists of the constitutive androstane receptor (CAR) signaling pathway (AID 1224838);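 further: HepG2 cells stably expressing hCAR with CYP2B6 luciferase reporter stimulated by CITCO; nearly all actives have a fitted effect of over 40% in size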; further: potency means the concentration at half of the fitted maximal effect
Sequence of Nuclear receptor subfamily 1 group I member 3 (Homo sapiens) (Q14994 whole entry, looked up): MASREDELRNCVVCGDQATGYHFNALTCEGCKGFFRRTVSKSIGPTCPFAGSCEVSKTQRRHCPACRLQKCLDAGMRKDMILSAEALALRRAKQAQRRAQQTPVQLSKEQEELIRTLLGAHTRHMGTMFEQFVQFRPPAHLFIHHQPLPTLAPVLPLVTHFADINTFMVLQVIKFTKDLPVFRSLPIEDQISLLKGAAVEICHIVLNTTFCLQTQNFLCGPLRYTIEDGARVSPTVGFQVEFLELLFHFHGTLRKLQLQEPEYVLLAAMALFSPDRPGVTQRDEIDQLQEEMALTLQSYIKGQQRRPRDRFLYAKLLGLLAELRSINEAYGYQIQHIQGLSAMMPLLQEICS
In short: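 Reporter luminescence was quantified after 24 h exposure of hCAR/CYP2B6-2.2kb double-stable HepG2 cells to compounds at 15 concentrations in the presence of 50 nM CITCO final.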

[5] = target: Nuclear receptor subfamily 1 group I member 3 (Homo sapiens) (UniProt Q14994); assay: qHTS assay to identify small molecule agonists of the constitutive androstane receptor (CAR) signaling pathway (AID 1224839); further: nearly all actives have a fitted effect of over 15% in size; further: potency means the concentration at half of the fitted maximal effect;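 on activation: HepG2 cells stably carrying human CAR and a CYP2B6 luciferase reporter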
In short: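 Cells were plated and incubated 4 hrs, then dosed with compounds at 15 concentrations. PK11195 was added to 0.75 uM final. After 24 hrs at 37 C, luciferase luminescence was measured.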

[6] = qHTS assay to identify small molecule antagonists of the estrogen related receptor signaling pathway with the pleiotropic PPARgamma coactivator (PGC) from Tox21 10K library - cell viability counter screen (AID 1224840; active means well fitted cell-killing curve with a large enough effect in the repeat runs, not every such curve was filed as active; further: nearly all actives have a fitted effect of over 40% in size)
In short: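 Here the PGC/ERR cells serve as a cytotoxicity control: they are exposed to compounds for 17.5 hours at 37 C, and live-cell signal is quantified using CellTiter-Fluor fluorescence.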

[7] = target: Thyrotropin receptor (Homo sapiens) (UniProt P16473); assay: qHTS assay to identify small molecule agonists of the thyroid stimulating hormone receptor (TSHR) signaling pathway (AID 1224843; calls by dose curve; further: nearly all actives have a fitted effect of over 45% in size)
Sequence of Thyrotropin receptor (Homo sapiens) (P16473 whole entry, looked up): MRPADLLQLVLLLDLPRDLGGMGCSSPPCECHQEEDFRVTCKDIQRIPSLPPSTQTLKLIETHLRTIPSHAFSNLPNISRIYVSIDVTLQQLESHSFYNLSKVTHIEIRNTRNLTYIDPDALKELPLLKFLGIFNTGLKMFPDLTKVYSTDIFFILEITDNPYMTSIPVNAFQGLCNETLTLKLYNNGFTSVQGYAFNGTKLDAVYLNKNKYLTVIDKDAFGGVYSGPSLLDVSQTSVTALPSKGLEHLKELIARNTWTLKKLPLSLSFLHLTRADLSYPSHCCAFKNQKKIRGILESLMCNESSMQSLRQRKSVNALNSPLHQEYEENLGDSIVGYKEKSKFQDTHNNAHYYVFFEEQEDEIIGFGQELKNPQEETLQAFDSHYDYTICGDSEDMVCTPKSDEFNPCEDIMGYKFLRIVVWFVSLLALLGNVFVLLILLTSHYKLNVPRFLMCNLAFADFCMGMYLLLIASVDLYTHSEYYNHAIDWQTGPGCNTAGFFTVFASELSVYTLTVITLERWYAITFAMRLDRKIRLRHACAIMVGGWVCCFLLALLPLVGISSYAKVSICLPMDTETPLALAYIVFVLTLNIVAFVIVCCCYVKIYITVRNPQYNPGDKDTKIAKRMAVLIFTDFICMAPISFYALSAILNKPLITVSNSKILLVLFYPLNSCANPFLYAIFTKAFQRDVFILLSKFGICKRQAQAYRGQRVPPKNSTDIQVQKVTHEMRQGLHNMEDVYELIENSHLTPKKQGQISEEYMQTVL
In short: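 Steps: seed 800 TSHR-HEK293 cells per well; add test compound and hold 30 min at ambient temperature; dispense cAMP-d2 then anti-cAMP cryptate; incubate 1 h at ambient; measure fluorescence intensity.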

[8] = qHTS assay to identify small molecule agonists of the hypoxia (HIF-1) signaling pathway - cell viability counter screen (AID 1224844; calls by dose curve; further: nearly all actives have a fitted effect of over 50% in size; further: potency means the concentration at half of the fitted maximal effect)
In short: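 Multiplexed with the HRE beta-lactamase assay, this viability read used CellTiter-Glo luminescence (30 min, RT) on HRE-bla ME-180 cells treated 17 hrs with compounds in 0.5% dialyzed FBS medium.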

[9] = qHTS assay to identify small molecule agonists of H2AX (AID 1224845; active means well fitted activation curve with a large enough effect in the signal ratio in the repeat runs, not every such curve was filed as active; the % refers to the signal ratio; further: potency means the concentration at half of the fitted maximal effect)
In short: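 Wild-type CHO-K1 cells, plated overnight, exposed 3hr at 37C to 15 concentrations (0.76% DMSO final). Lysed, then HTRF anti-pH2AX (S139) cryptate and anti-H2AX-d2 antibodies, 24 hr room temperature; 665/620 nm emission read.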

[10] = qHTS assay to identify small molecule agonists of the hypoxia (HIF-1) signaling pathway (AID 1224846; active means well fitted activation curve with a large enough effect in the signal ratio in the repeat runs, not every such curve was filed as active; the % refers to the signal ratio)
In short: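 Hypoxia-pathway activation was scored as increased beta-lactamase from an HRE-controlled reporter in ME-180 cells; plated at 2,000 cells per well with 0.5% dialyzed FBS, they were exposed 17 hrs to compounds and then given CCF4-AM.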

[11] = qHTS assay to identify small molecule agonists of H2AX - cell viability counter screen (AID 1224847; calls by dose curve; further: nearly all actives have a fitted effect of over 30% in size; further: potency means the concentration at half of the fitted maximal effect)
In short: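 Cytotoxicity counter screen in wild-type CHO-K1 cells: a 3 hr compound treatment at 37C across 15 concentrations, followed by CellTiter-Glo luminescence to gauge viable cells.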

[12] = qHTS RealTime-Glo MT Cell Viability Assay in HepG2 cells - 24 hour (AID 1224867); further: nearly all actives have a fitted effect of over 50% in size
In short: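 Viability was tracked continuously by NanoLuc luminescence from prosubstrate reduced by living HepG2 cells, at successive time points over 40 h of compound exposure. Cells with reagent were preincubated 5 h at 37 °C before compound addition.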

[13] = qHTS RealTime-Glo MT Cell Viability Assay in HEK293 cells - 32 hour (AID 1224868); further: nearly all actives have a fitted effect of over 50% in size; further: potency means the concentration at half of the fitted maximal effect
In short: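 Viability tracked continuously by luminescence as live cells reduce a prosubstrate for NanoLuc; HEK293 cells preincubated 5 h, compound-treated at 37 C, and read at 0, 8, 16, 24, 32 and 40 h.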

[14] = A CellTox Green Cytotoxicity Assay to monitor cytotoxicity in HEK293 cells - 0 hour (AID 1224869); further: nearly all actives have a fitted effect of over 50% in size
In short: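 Seeding of HEK293 cells together with cytotoxicity dye preceded a 5 h incubation at 37 C/5% CO2. Test compounds in DMSO were then added and fluorescence monitored across 40 h.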

[15] = qHTS RealTime-Glo MT Cell Viability Assay in HepG2 cells - 40 hour (AID 1224870); further: nearly all actives have a fitted effect of over 50% in size
In short: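 HepG2 cells (600/well) mixed with RealTime-Glo MT reagent, settled 5 h at 37 C/5% CO2 before compound addition. Nonlytic NanoLuc luminescence from viable-cell prosubstrate reduction read repeatedly during 40 h treatment at 37 C.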

[16] = qHTS assay to identify small molecule antagonists of the estrogen related receptor signaling pathway with the pleiotropic PPARgamma coactivator (PGC) from Tox21 10K library (AID 1224841; call rule not given here)
In short: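 Each well held 2,000 PGC/ERR cells, pre-incubated six hours (37 C, 5% CO2). Test substances in DMSO were added by pin tool and left for 18 h at 37 C before luciferase detection by One-Glo.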

[17] = qHTS assay to identify small molecule agonists of the estrogen related receptor signaling pathway with the pleiotropic PPARgamma coactivator (PGC) from Tox21 10K library (AID 1224842); further: nearly all actives have a fitted effect of over 15% in size
In short: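 PGC/ERR reporter cell line, 2,000 cells per well, incubated 6 h at 37 C before 23 nL compound in DMSO was added. After 18 h at 37 C, One-Glo luminescence read following 30 min at room temperature.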

[18] = qHTS assay to identify small molecule antagonists of the estrogen related receptor (ERR) signaling pathway from Tox21 library (AID 1224848); further: nearly all actives have a fitted effect of over 50% in size; further: potency means the concentration at half of the fitted maximal effect
In short: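 Luminescent reporter read-out (ONE-Glo) from NTP's ERR cell line after 18 h treatment at 37 C with DMSO-dissolved Tox21 compounds; cells pre-plated 6 h beforehand at 2,000 per well.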

[19] = qHTS assay to identify small molecule agonists of the estrogen related receptor (ERR) signaling pathway from Tox21 library (AID 1224849; calls by dose curve; further: nearly all actives have a fitted effect of over 15% in size); settings: ERR reporter cell line, ONE-Glo luciferase, 18 h; at 92.4 µM (top of the series) unless noted
In short: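 Six hours post-seeding at 37 C/5% CO2, ERR cells receive DMSO-solubilised compounds; after 18 h at 37 C, ONE-Glo reagent is applied and luminescence recorded.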

[20] = qHTS assay to identify small molecule agonists of the constitutive androstane receptor (CAR) signaling pathway - cell viability counter screen (AID 1224836); further: nearly all actives have a fitted effect of over 45% in size
In short: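 Cells were seeded and incubated 4 hrs. Compounds were added across 15 concentrations together with PK11195 at 0.75 uM final. Plates were incubated 23 hrs at 37 C. CellTiter-Fluor was added and fluorescence measured.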

| SMILES | Potency [1] | Potency [2] | Potency [3] | Potency [4] | Potency [5] | Potency [6] | Potency [7] | Potency [8] | Potency [9] | outcome [10] | Potency [11] | Potency [12] | Potency [13] | Potency [14] | Potency [15] | Potency [16] | outcome [17] | Potency [18] | activity change, positive = activation [19] | Potency [20] |
| --- | --- | --- | --- | --- | --- | --- | --- | --- | --- | --- | --- | --- | --- | --- | --- | --- | --- | --- | --- | --- |
| CCCCc1ccc(O)cc1 | inactive | inactive | inactive | inactive | inactive | inactive | inactive | inactive | inactive | inactive | inactive | inactive | 19.5 µM (active) | inactive | inactive | – | – | – | – | – |
| COc1cc(C[C@@H](C)N)c(OC)cc1C | inactive | inactive | inactive | inactive | inactive | inactive | inactive | inactive | inactive | inactive | inactive | inactive | inactive | inactive | inactive | inactive | inactive | inactive | -3.22% | – |
| CCS(=O)(=O)C(C)(C)S(=O)(=O)CC | inactive | inactive | inactive | inactive | inactive | inactive | inactive | inactive | inactive | inactive | inactive | inactive | inactive | inactive | inactive | inactive | inactive | inactive | 3.77% [at 42.5 µM] | – |
| CC(N)=S | inactive | inactive | inactive | inactive | inactive | inactive | inactive | – | inactive | inactive | inactive | inactive | inactive | inactive | inactive | – | – | – | – | – |
| Nc1n[nH]c(N)n1 | inactive | inactive | inactive | 27.8 µM (active) | inactive | inactive | inactive | inactive | inactive | inactive | inactive | inactive | – | inactive | inactive | – | – | – | – | – |
| ClCCOCOCCCl | inactive | inactive | inactive | inactive | inactive | inactive | inactive | inactive | inactive | inactive | inactive | inactive | inactive | inactive | inactive | inactive | inactive | inactive | -2.74% | – |
| CC(=O)C(Cl)Cl | inactive | inactive | inactive | inactive | inactive | inactive | inactive | inactive | inactive | inactive | inactive | inactive | inactive | inactive | inactive | inactive | inactive | inactive | 4.96% | – |
| c1ccc(N2CCNCC2)cc1 | inactive | inactive | inactive | inactive | inactive | inactive | inactive | inactive | inactive | inactive | inactive | – | inactive | inactive | inactive | – | – | – | – | – |
| CS(=O)(=O)c1cc(C(F)(F)F)ccc1C(=O)c1cnoc1C1CC1 | inactive | inactive | inactive | inactive | inactive | inactive | inactive | inactive | – | inactive | inactive | – | inactive | inactive | inactive | inactive | inactive | inactive | 9.23% | – |
| Cc1ncc(CNC(=O)N(CCCl)N=O)c(N)n1 | inactive | inactive | – | – | – | inactive | inactive | – | inactive | – | inactive | inactive | inactive | inactive | inactive | – | – | – | – | inactive |
| CC1(C)C(=O)NC(=O)NC1=O | inactive | inactive | inactive | inactive | inactive | inactive | inactive | – | inactive | inactive | inactive | inactive | inactive | inactive | inactive | inactive | inactive | inactive | -0.272% | – |
| CCN(CC)c1nc(C)cc(OP(=S)(OC)OC)n1 | inactive | inactive | inactive | inactive | 48.6 µM (active) | inactive | inactive | inactive | inactive | inactive | inactive | – | inactive | inactive | inactive | – | – | – | – | – |
| COC(=O)c1c(C(F)F)nc(C(F)(F)F)c(C2=NCCS2)c1CC(C)C | inactive | inactive | inactive | inactive | – | inactive | inactive | inactive | inactive | inactive | inactive | inactive | inactive | inactive | inactive | inactive | inactive | inactive | 1.38% | – |
| C=CCC1=C(C)[C@@H](OC(=O)[C@@H]2[C@@H](C=C(C)C)C2(C)C)CC1=O | 54.5 µM (active) | inactive | inactive | inactive | 24.3 µM (active) | – | inactive | 54.9 µM (active) | 56.6 µM (active) | – | 50.5 µM (active) | – | 13.8 µM (active) | inactive | inactive | – | inactive | 21.7 µM (active) | -64.6% | – |
| CC1(C)COP(Oc2ccccc2)OC1 | inactive | inactive | inactive | inactive | inactive | inactive | inactive | inactive | inactive | inactive | inactive | inactive | inactive | inactive | inactive | inactive | inactive | inactive | 6.55% | – |
